Hits are enriched below; roughly 4% of the tested compounds scored in any of these assays.
Mtb FBA inh – Mtb FBA enzyme inhibitors, primary screen, biochemical, fluorescence, strain H37Rv; Fructose-bisphosphate aldolase (Mycobacterium tuberculosis (strain ATCC 25618 / H37Rv)), …; purified M. tuberculosis FBA, fluorescence read-out; inhibition, % at 1 µM; 2.3% of 360,000 active; AID 588726, 2011;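 also: 0% = vehicle and 100% = reference inhibitor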
Mtb bLac sens – beta-lactam sensitization of Mtb H37Rv, H37Rv. 0.27% of 330,000 active. inhibition, % at 25 µM. M. tuberculosis H37Rv growth with meropenem, percent inhibition; call rule not given here;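 also: growth measured after seven days incubation then overnight dye step; 0% = bacteria only wells and 100% = bacteria with antibiotic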
RecA splice inh – Mtb RecA intein splicing inhibitors, primary screen, biochemical, fluorescence, HTS; Protein RecA (Mycobacterium tuberculosis (strain ATCC 25618 / H37Rv)), P9WHJ3; cell-free RecA intein splicing; inhibition, % (no concentration beside the values); 0.75% of 290,000 active; in the data active = inhibition above about 30%; inconclusive = no clear call, values can overlap the other calls;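 also: 0% = vehicle wells and 100% = reference inhibitor control wells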
GDH-TPI counter-1 – GDH-TPI coupling enzyme inhibitors, primary screen, artefact control for M. tuberculosis FBA inhibitor project, biochemical, absorbance, full deck | inhibition, % at 4.8 µM | AID 588335, 2011 | 1.2% of 360,000 active | GDH-TPI coupled enzyme counterscreen, NADH absorbance; in the data active = inhibition above about 30%;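 also: 0% = DMSO wells and 100% = wells lacking the enzyme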
Rv3671c inh – Rv3671c serine protease inhibitors, primary screen, biochemical, fluorescence polarization, M. tuberculosis H37Rv. P9WHR9. inhibition, % at 5.96 µM. 0.048% of 320,000 active; in the data active = inhibition above about 38%;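 also: extracellular domain of Rv3671c used as enzyme; 0% = enzyme with DMSO and 100% = no enzyme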
Target sequence (P9WHR9 whole entry, looked up, the tested form may be a part): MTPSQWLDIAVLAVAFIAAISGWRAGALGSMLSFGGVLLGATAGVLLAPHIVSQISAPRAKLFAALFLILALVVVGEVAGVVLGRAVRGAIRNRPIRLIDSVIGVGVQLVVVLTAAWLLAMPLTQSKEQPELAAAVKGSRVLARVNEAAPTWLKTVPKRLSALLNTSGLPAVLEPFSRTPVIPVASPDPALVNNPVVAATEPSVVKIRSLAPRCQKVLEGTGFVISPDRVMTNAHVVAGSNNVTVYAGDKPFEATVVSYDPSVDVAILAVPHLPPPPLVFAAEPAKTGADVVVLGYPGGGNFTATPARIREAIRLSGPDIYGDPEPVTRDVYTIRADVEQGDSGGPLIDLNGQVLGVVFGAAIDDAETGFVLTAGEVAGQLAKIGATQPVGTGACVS
Mtb UGM inh – M. tuberculosis UGM enzyme inhibitors, primary screen, biochemical, fluorescence polarization, single point | purified UGM, fluorescence polarization probe displacement | 0.06% of 320,000 active | UDP-galactopyranose mutase (Mycobacterium tuberculosis (strain ATCC 25618 / H37Rv)), … | inhibition, % at 10 µM; in the data active = inhibition above about 10%, passing the limit was not always enough; inconclusive = no clear call, values can overlap the other calls
Mtb FBA inh conf – M. tuberculosis aldolase blockers, biochemical, fluorescence, strain H37Rv, confirmation; AID 651616, 2012; shares compounds with Mtb FBA inh; purified M. tuberculosis FBA, fluorescence read-out; 78% of 5,600 active; inhibition, % at 1 µM;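 also: 0% = vehicle wells and 100% = reference inhibitor wells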
GDH-TPI counter-2 – GDH-TPI coupling enzyme inhibitors, artefact control for M. tuberculosis FBA inhibitor project, biochemical, fluorescence, high throughput; shares compounds with Mtb FBA inh; inhibition, % at 1 µM; 81% of 5,600 active; AID 652141, 2013; GDH-TPI coupled enzyme counterscreen; in the data active = inhibition above about 10%
* marks the source's active call; other numbers are inactive results; i = inactive; u = inconclusive; x = no result given; + = active, no number. Rule as the data show it, unless noted: active = inhibition above about 27%; inactive = the rest.

SMILES	Mtb FBA inh	Mtb bLac sens	RecA splice inh	GDH-TPI counter-1	Rv3671c inh	Mtb UGM inh	Mtb FBA inh conf	GDH-TPI counter-2
N#Cc1ccc(-c2csc(NC(=O)C3CC3)n2)cc1	50*	15	-2	5	-16	0	91*	71*
COc1ccc2c(c1)c(=O)oc1c(C)c(OC(C)C(=O)NCC3CCC(C(=O)O)CC3)ccc12 (centres undefined)	35*	-6	-5	9	-10	-3	92*	81*
CCOC(=O)C1=CN(Cc2cccc(F)c2)S(=O)(=O)N(CC)C1c1ccc(F)c(Cl)c1 (centres undefined)	0	x	x	2	x	x	x	x
CCC(C)NC(=O)CNC(=O)c1nn(-c2ccc(OC)cc2OC)c(=O)c2ccccc12 (centres undefined)	3	5	-2	4	-1	5	x	x
COc1ccc2oc(-c3ccccc3)c(C(N)=O)c2c1	99*	5	-2	21	-5	-1	110*	88*
CC(O)c1nc2ccccc2n1CC(=O)N1CCN(c2ccccc2)CC1 (centres undefined)	0	-2	3	5	-7	3	x	x
Cc1ccc(-c2cc(C)nc3nc(N)nn23)cc1	83*	-6	x	17	4	2	61*	51*
O=C(COc1ccc(Br)cc1)NCCCNC(=O)c1ccncc1	2	-8	-1	-1	4	-11	x	x
COc1cccc(CNC(=O)c2ccc(CS(=O)Cc3ccccc3Cl)o2)c1 (centres undefined)	-3	x	x	4	x	x	x	x
CCNC(=O)C1(C)CCN(C(=O)c2ccccc2C(F)(F)F)C1 (centres undefined)	-1	x	x	4	x	x	x	x
O=c1oc2ccc3ccccc3c2cc1-c1nnc(-c2cccs2)o1	30*	100	-192	5	-1	x	115*	84*
CCCc1cc(=O)oc2cc(C)cc(OCC(=O)NCc3ccncc3)c12	61*	0	1	9	-7	0	53*	41*
COc1ccc2oc(C(=O)OCC(=O)NC3CCS(=O)(=O)C3)c(C)c2c1 (centres undefined)	53*	x	x	6	x	x	167*	104*
CC(=O)Nc1nc(CC(C)C)cc(-c2ccco2)c1C#N	50*	-5	0	-3	-2	3	177*	146*
Cc1cc(OC(C)C(=O)NCC(O)c2ccccc2)c2c(C)c(C)c(=O)oc2c1 (centres undefined)	50*	1	4	11	5	1	73*	45*
CN(Cc1ccccc1)C1(CNC(=O)CCC(F)(F)F)Cc2ccccc2C1	-2	-4	1	-5	-3	2	x	x
Nc1nccc(/C=C/c2ccc(Cl)cc2)n1	30*	5	2	19	-2	-2	84*	49*
COc1ccc(-c2c(C#N)c(N)nc3c2CCC3)cc1	53*	6	-1	2	-2	-2	136*	93*
Cc1nc2nc(-c3ccco3)nn2c(C)c1Cl	38*	-9	-3	10	-3	0	37*	35*
Nc1nnc(-c2ccncc2)s1	52*	4	0	9	-7	0	5	-1
Cc1cccc(C2=NN(c3ccccc3)[C@@H](C(=O)N3CCOC3=O)[C@@H]2c2ccccc2)c1	9	x	x	11	x	x	x	x
CCN(CC)C(=O)c1cc2c(=O)n3cccc(C)c3nc2n1C	57*	2	-14	21	1	1	122*	107*
Cc1ccc2cc3cc(C(=O)NCc4ccco4)oc3nc2c1	46*	60	1	34*	0	2	8	-5
O=C(CS(=O)(=O)c1ccccc1)c1cc2ccccc2oc1=O	0	5	2	8	4	1	x	x
Cc1ccc(OCC(=O)NC2CCSc3ccccc32)cc1 (centres undefined)	3	43	6	4	-14	4	x	x
SMILES	Mtb FBA inh	Mtb bLac sens	RecA splice inh	GDH-TPI counter-1	Rv3671c inh	Mtb UGM inh	Mtb FBA inh conf	GDH-TPI counter-2
COc1ccccc1CNC(=O)CCc1c(C)nc2cc(-c3ccccc3OC)nn2c1C	16	5	1	9	-5	-1	x	x
O=C(OCc1ccc(Br)cc1F)c1cc2ccccc2oc1=O	67*	57	x	10	9	2	191*	153*
CCOC(=O)N1CCN(c2c(-c3ccc(C(C)C)cc3)c(=O)c2=O)CC1	-5	1	2	25	-1	-1	x	x
Cc1ccc(-c2cn3c(=O)cc(C)[nH]c3n2)cc1	53*	-2	-5	13	-2	1	55*	75*
CN1CC=C2C(C#N)=C(N)C(C#N)(C#N)C(Cc3ccccc3)C2C1 (centres undefined)	32*	45	-37	15	6	-5	164*	151*
CCOc1ccc(NS(=O)(=O)c2cccc(C(=O)N(C)Cc3ccco3)c2)cc1	0	-7	x	3	-5	0	x	x
CCN(CC)CCCNC(=O)c1cc2c(-c3cccc(OC)c3)nn(C)c2s1	58*	9	4	12	4	0	102*	87*
COc1ccc(C2=Nc3ccccc3NC(=O)C2N(CCc2ccccc2)C(=O)c2cccs2)cc1 (centres undefined)	-5	x	x	x	x	x	x	x
CC(C)c1cc(Cn2c3ccccc3c(=O)n2C(C)CBr)on1 (centres undefined)	96*	x	x	x	x	x	70*	46*
CCOC(=O)C1=C(C)NC2=C(C(=O)CC(C)(C)C2)C1c1ccc(N(C)C)cc1 (centres undefined)	0	-9	2	3	-3	1	x	x

Screening data from PubChem.
